# Measured values: PubChem BioAssay (Tox21)
# Several values for one entry are separate records, joined by “and”; a condition that tells them apart may be missing. Equal values may be shown once. Results filed as inconclusive are left out. Entries that show only a call come without a potency. Activity calls are given as the source filed them. The call rests on the fitted dose curve; in most records, active means well fitted inhibition curve with a large enough effect in the repeat runs; inconclusive means weak or mixed curves; inactive means no such curve, though single readings can be large or run the other way.
# Molecular target: Cytochrome P450 3A4 (Homo sapiens) (UniProt P08684)
# Assay: Cytochrome P450 Family 3 Subfamily A Member 4 (CYP3A4) small molecule antagonists: luciferase reporter qHTS assay (AID 1671201); further: nearly all actives have a fitted effect of over 50% in size
# Conditions: P450-Glo CYP3A4 enzyme, luciferin luminescence, 1 h; series mostly up to 115 µM
# Method in brief: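 qHTS, 1536-well. CYP3A4 + proluciferin substrate, cpd 10 min RT → NADPH regen 1 h RT → detection reagent 20 min → luminescence (RLU). Ketoconazole positive control.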
# Potency means the concentration at half of the fitted maximal effect.
# Sequence of Cytochrome P450 3A4 (Homo sapiens) (P08684 whole entry, looked up): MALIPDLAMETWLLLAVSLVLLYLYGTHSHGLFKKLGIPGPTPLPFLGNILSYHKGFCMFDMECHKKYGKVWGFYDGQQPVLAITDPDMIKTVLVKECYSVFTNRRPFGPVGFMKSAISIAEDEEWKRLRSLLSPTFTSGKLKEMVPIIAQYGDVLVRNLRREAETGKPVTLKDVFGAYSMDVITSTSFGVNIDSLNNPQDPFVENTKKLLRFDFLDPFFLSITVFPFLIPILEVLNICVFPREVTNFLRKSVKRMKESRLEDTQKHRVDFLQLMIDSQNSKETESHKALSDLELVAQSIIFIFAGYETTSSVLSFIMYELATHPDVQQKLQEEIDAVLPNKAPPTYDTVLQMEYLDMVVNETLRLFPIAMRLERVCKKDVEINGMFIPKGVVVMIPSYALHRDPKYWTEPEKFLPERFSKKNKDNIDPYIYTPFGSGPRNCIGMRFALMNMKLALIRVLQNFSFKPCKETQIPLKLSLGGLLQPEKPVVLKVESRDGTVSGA
row,SMILES,Potency
1,c1ccc2c(c1)OCC(C1=NCCN1)O2 (configuration not stated),inactive
2,CC(C)CC(C)N (configuration not stated),inactive
3,CC(C)CBr,inactive
4,Cn1cc(C2=C(c3cn(C4CCN(Cc5ccccn5)CC4)c4ccccc34)C(=O)NC2=O)c2ccccc21,inactive
5,CC(C)N1C(=O)N(c2ccccc2)CSC1=NC(C)(C)C,31.7 µM (active)
6,CCCCCCCCCCBr,inactive
7,N#CCCO,inactive
8,Oc1ccc(C(c2ccc(O)cc2)(C(F)(F)F)C(F)(F)F)cc1,35.4 µM (active) and 35.6 µM (active)
9,CN(C)S(=O)(=O)N(SC(F)(Cl)Cl)c1ccccc1,inactive
10,N#CC(Cl)Cl,inactive
11,Nc1ccc(Cc2ccc(N)c(Cl)c2)cc1Cl,3.44 µM (active)
12,CCC(C)c1cc([N+](=O)[O-])cc([N+](=O)[O-])c1OC(=O)C=C(C)C (configuration not stated),inactive
13,Cc1cc(C)c(C2=C(OC(=O)CC(C)(C)C)C3(CCCC3)OC2=O)c(C)c1,37.3 µM (active)
14,S=C=Nc1cccc2ccccc12,3.14 µM (active)
15,CC(=[OH+])/C=C(/C)[O-].CC(=[OH+])/C=C(\C)[O-].CC(=[OH+])/C=C(\C)[O-].[Al],inactive
16,O=c1c(C2CC(c3ccc(-c4ccc(Br)cc4)cc3)Cc3ccccc32)c(O)sc2ccccc12 (configuration not stated),inactive
17,O=C1C=CC(=O)c2ccccc21,15.9 µM (active)
18,Nc1ccc([N+](=O)[O-])cc1Cl,inactive
19,O=C/C(Cl)=C(/Cl)C(=O)O,inactive
20,COc1ccc(OC)c(C=O)c1,inactive
21,[Cl][Sb]([Cl])[Cl],inactive
22,CCCCCCCCCBr,inactive
